# Results from PubChem BioAssay (NCI).
# The panel holds about 79,000 compounds, 15% with a hit somewhere; the sample as a whole holds those more often. Values without a mark were called inactive. Activity calls are given as the source filed them. No stated cut-off is given here; in the data, active means growth inhibition above about 70%; inactive means the rest.
# Assays:
# [1] = NCI Yeast Anticancer Drug Screen. Data for the rad50 strain (AID 155);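 further: 0% = growth of vehicle-only cultures of the same strain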; settings: S. cerevisiae rad50 strain growth inhibition, active compounds read high
# How it was run: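 Growth of the mutant yeast was measured after compound exposure and referenced to vehicle-treated cultures.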
# [2] = NCI Yeast Anticancer Drug Screen. Data for the mec2-1 strain (AID 157); settings: S. cerevisiae mec2-1 strain, active compounds read high
# How it was run: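 Compounds were applied to mec2-1 yeast cells. Their growth was then compared with that of vehicle-treated cultures to give growth inhibition.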
# [3] = NCI Yeast Anticancer Drug Screen. Data for the sgs1 mgt1 strain (AID 161);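 further: 0% = growth of cultures given vehicle only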; settings: S. cerevisiae sgs1 mgt1 strain, active compounds read high
# How it was run: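 Yeast cells carrying a defined DNA-repair defect were exposed to test compounds. Growth inhibition was measured relative to vehicle-treated controls.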
# [4] = NCI Yeast Anticancer Drug Screen. Data for the cln2 rad14 strain (AID 165);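 further: 0% = growth equal to vehicle treated cultures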; settings: S. cerevisiae cln2 rad14 strain, active compounds read high
# How it was run: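 Strain: cln2 rad14 yeast, altered in cell cycle control and DNA damage repair. Read-out: growth inhibition vs vehicle.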
# [5] = NCI Yeast Anticancer Drug Screen. Data for the bub3 strain (AID 167); settings: S. cerevisiae bub3 mutant strain, active compounds read high
# How it was run: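 Whole-cell yeast assay. The mutant strain was incubated with compounds, and growth inhibition was determined by comparison with vehicle-treated cells.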
# [6] = NCI Yeast Anticancer Drug Screen. Data for the mlh1 rad18 strain (AID 175); settings: S. cerevisiae mlh1 rad18 strain growth inhibition, active compounds read high
# How it was run: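 A repair-deficient yeast strain is exposed to test compound, and growth is scored relative to vehicle-treated controls.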
# [7] = at 5.0 µM (retest, dose inferred, filed as 0.5)
# [8] = at 50.0 µM (retest, dose inferred, filed as 5.0)
SMILES,"growth inhibition [1, 7]","growth inhibition [1, 8]",growth inhibition ([1]; at 50.0 µM),"growth inhibition [2, 7]","growth inhibition [2, 8]",growth inhibition ([2]; at 50.0 µM),"growth inhibition [3, 7]","growth inhibition [3, 8]",growth inhibition ([3]; at 50.0 µM),"growth inhibition [4, 7]","growth inhibition [4, 8]",growth inhibition ([4]; at 50.0 µM),"growth inhibition [5, 7]","growth inhibition [5, 8]",growth inhibition ([5]; at 50.0 µM),"growth inhibition [6, 7]","growth inhibition [6, 8]",growth inhibition ([6]; at 50.0 µM)
Cc1cc(Cl)c2cc(Cc3ccc(Br)cc3)ccc2n1,-3%,10%,16.5%,-10%,20%,36%,11%,37%,43.9%,1%,-1%,50.6%,4%,12%,37.6%,15%,15%,55.9%
CN1CCN=C1c1ccc(NC(=O)Nc2ccc(NC(=O)Nc3ccc(C4=NCCN4C)cc3)cc2)cc1,-1%,80% (active),84.8% (active),-15%,85% (active),86.5% (active),-15%,74% (active),90% (active),-10%,61%,50.8%,-2%,83% (active),92% (active),1%,83% (active),93.8% (active)
CN(C)CCNC(=O)C(c1ccccc1)c1ccccc1,31%,13%,63.1%,2%,-4%,94.7% (active),6%,-25%,12.8%,-1%,-3%,96.2% (active),-1%,-11%,98% (active),30%,11%,98.5% (active)
Cc1c2ccccc2c(CCl)c2ccc3ccccc3c12,99% (active),98% (active),97.7% (active),100% (active),99% (active),97.2% (active),100% (active),99% (active),98.3% (active),99% (active),99% (active),97.5% (active),99% (active),99% (active),98.8% (active),100% (active),99% (active),96.8% (active)
O=C1c2c(Br)c(Br)c(Br)c(Br)c2C(=O)N1c1nccs1,-1%,51%,75.4% (active),-4%,72% (active),70.8% (active),-10%,54%,75% (active),-20%,25%,45.5%,11%,70% (active),69.4%,21%,72% (active),72.3% (active)
CCC(c1ccc(OC)cc1)C(CC)c1ccc(O)c(CN(C)C)c1 (stereo not given),-2%,39%,60.1%,0%,38%,27.1%,-4%,86% (active),72.9% (active),-1%,41%,38.3%,4%,50%,49%,3%,84% (active),83.5% (active)
CCOC1(OCC)Cc2nc3ccccc3cc21,4%,94% (active),96.7% (active),-2%,96% (active),96.8% (active),2%,96% (active),95.5% (active),0%,91% (active),92.5% (active),-2%,93% (active),96.7% (active),3%,95% (active),97.2% (active)
C=CS(=O)(=O)c1ccc(Cl)cc1,-116%,97% (active),99.7% (active),-19%,98% (active),99.7% (active),-23%,98% (active),99.2% (active),-42%,98% (active),99.1% (active),-34%,98% (active),99.4% (active),-73%,97% (active),99% (active)
Nc1c(NCc2ccccc2)ccc2ncccc12,-10%,93% (active),95.2% (active),-17%,97% (active),93.4% (active),-7%,94% (active),93.2% (active),-7%,71% (active),96.4% (active),2%,93% (active),98% (active),6%,96% (active),98.1% (active)
CC1(c2ccc(F)cc2)OC(=O)c2c1ccc1ccccc21 (stereo not given),-7%,68%,56.2%,-5%,78% (active),42.8%,0%,81% (active),56.5%,-15%,70% (active),-2.35%,-6%,88% (active),72.6% (active),-9%,84% (active),29.5%
